Experimental data taken from PubChem BioAssay (Tox21).
Results filed as inconclusive are left out. Activity calls are given as the source filed them. Calls follow the shape of the dose curve; as a rule, active = well fitted curve in the direction sought with a large enough effect in the repeat runs; inconclusive = weak or mixed curves; inactive = no such curve, though single readings can be large; an effect the other way counts as inactive or inconclusive.

Test system: not listed separately
Test: Caspase-3/7 induction in HepG2 cells by small molecules, qHTS cell viability counter screen (AID 1346981); also: nearly all actives have a fitted effect of over 30% in size
Conditions: CellTiter-Fluor fluorescence, 17 h; series mostly up to 92.4 µM; activity change, negative = cytotoxicity: at the top concentration
Summary of the method: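 Wild-type HepG2 cells (2,000/well) were allowed to settle for 5 hr at 37 C, 5% CO2, then dosed with compounds in DMSO by pin transfer. After 16 hr at 37 C, CellTiter-Fluor was added and fluorescence read 1 hr later.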
% is scaled to controls: 0 for no effect and ±100 for the full control effect; potency is read from the fitted curve at half-maximal effect.

Compound	Potency	activity change, negative = cytotoxicity
CCC(C)Nc1ccc(NC(C)CC)cc1 (configuration not stated)	27.8 µM (active)	–
CCC(CN)=C(c1ccccc1)c1ccccc1	–	-11.5% [at 42.5 µM] (inactive)
CCc1cc(SCc2sc(-c3ccc(C(F)(F)F)cc3)nc2CN2CCN(c3ccc(OC)cc3)CC2)ccc1OCC(=O)O	24.3 µM (active)	–
CC(=O)N1CCN(c2ccc(OC[C@H]3CO[C@](Cn4ccnc4)(c4ccc(Cl)cc4Cl)O3)cc2)CC1	61.1 µM (active)	–
Cc1ccc(-n2nc(C(C)(C)C)cc2NC(=O)Nc2ccc(OCCN3CCOCC3)c3ccccc23)cc1	–	-10.8% [at 42.5 µM] (inactive)
Oc1ccc(N=Nc2ccccc2)cc1	55.2 µM (active)	–
CCCCCCCCCOC(=O)c1ccc(O)cc1	60.3 µM (active)	–
Nc1c2ccccc2nc2ccccc12	–	6.74% [at 42.5 µM] (inactive)
C[C@H](CCC(=O)O)[C@H]1CC[C@H]2[C@@H]3CC[C@@H]4C[C@H](O)CC[C@]4(C)[C@H]3CC[C@]12C	60.9 µM (active)	–
CCc1cc(Cc2cc(CC)cc(C(C)(C)C)c2O)c(O)c(C(C)(C)C)c1	54.5 µM (active)	–

Biological target: Nuclear receptor subfamily 1 group I member 2 (Homo sapiens) (UniProt O75469)
Test: Human pregnane X receptor (PXR) small molecule agonists, qHTS assay (AID 1346982); also: nearly all actives have a fitted effect of over 35% in size
Conditions: PXR-Luc HepG2, CYP3A4 luciferase reporter, 24 h; series mostly up to 92.4 µM; activation: at the top concentration
Summary of the method: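 PXR-Luc HepG2 cells (CYP3A4 promoter-driven luciferase) were seeded in medium with 5% charcoal-stripped FBS, left 5 hr at 37 C, then exposed to compounds in DMSO for 24 hr. Luminescence was read after ONE-Glo addition.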

Nuclear receptor subfamily 1 group I member 2 (Homo sapiens), sequence (O75469 whole entry, looked up): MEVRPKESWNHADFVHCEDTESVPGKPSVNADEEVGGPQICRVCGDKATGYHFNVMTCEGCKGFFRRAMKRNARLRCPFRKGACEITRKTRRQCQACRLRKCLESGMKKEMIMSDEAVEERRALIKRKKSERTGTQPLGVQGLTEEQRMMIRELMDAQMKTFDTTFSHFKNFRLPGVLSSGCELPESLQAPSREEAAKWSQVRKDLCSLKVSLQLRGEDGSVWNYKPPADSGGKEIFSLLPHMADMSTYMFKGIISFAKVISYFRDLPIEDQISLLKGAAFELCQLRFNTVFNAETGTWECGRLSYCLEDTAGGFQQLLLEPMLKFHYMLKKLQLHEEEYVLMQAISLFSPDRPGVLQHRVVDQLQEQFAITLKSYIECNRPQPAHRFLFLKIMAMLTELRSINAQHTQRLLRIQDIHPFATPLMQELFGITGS

Compound	Potency	activation
CCCCN(CCCC)c1ccc(C(=O)c2ccccc2C(=O)O)c(O)c1	61.7 µM (active)	–
CCCCCCCCS(=O)C(C)Cc1ccc2c(c1)OCO2 (configuration not stated)	19.7 µM (active)	–
CCOc1nc2cccc(C(=O)OC(C)OC(=O)OC3CCCCC3)c2n1Cc1ccc(-c2ccccc2-c2nn[nH]n2)cc1 (configuration not stated)	24.3 µM (active)	–
CCOc1ccc2nc3cc(N)ccc3c(N)c2c1	–	15.4% [at 42.5 µM] (inactive)
CC[C@@]1(O)C(=O)OCc2c1cc1n(c2=O)Cc2cc3c(CN(C)C)c(O)ccc3nc2-1	–	-28.8% [at 42.5 µM] (inactive)
CC[C@@]1(O)C(=O)OCc2c1cc1n(c2=O)Cc2c-1nc1ccccc1c2/C=N/OC(C)(C)C	–	-36.7% [at 42.5 µM] (inactive)
O=C(Nc1ccc(Oc2ccc(Cl)cc2)c(Cl)c1)c1cc(I)cc(I)c1O	26.6 µM (active)	–
CCCCN1C(=O)[C@@H]([C@H](O)C2CCCCC2)NC(=O)C12CCN(Cc1ccc(Oc3ccc(C(=O)O)cc3)cc1)CC2	–	18.9% (inactive)
CCc1cc(SCc2sc(-c3ccc(C(F)(F)F)cc3)nc2CN2CCN(c3ccc(OC)cc3)CC2)ccc1OCC(=O)O	48.6 µM (active)	–
Cc1cccc(CN2CCN(C(c3ccccc3)c3ccc(Cl)cc3)CC2)c1 (configuration not stated)	–	-4.94% [at 42.5 µM] (inactive)
CCCCCCCC[P+](CCCCCCCC)(CCCCCCCC)CCCCCCCC	2.42 µM (active)	–
Nc1ccc2c3c(cccc13)-c1ccccc1-2	27.6 µM (active)	–
CC(=O)N1CCN(c2ccc(OC[C@H]3CO[C@](Cn4ccnc4)(c4ccc(Cl)cc4Cl)O3)cc2)CC1	–	-55.7% (inactive)
Nc1nc2ccccc2n1Cc1ccc(F)cc1	26.6 µM (active)	–
Cc1ccc(-n2nc(C(C)(C)C)cc2NC(=O)Nc2ccc(OCCN3CCOCC3)c3ccccc23)cc1	23.7 µM (active)	–
CC(C)n1nc(-c2cc3cc(O)ccc3[nH]2)c2c(N)ncnc21	3.76 µM (active)	–
CSc1ccc2c(c1)C(N1CCN(C)CC1)Cc1ccccc1S2 (configuration not stated)	–	-2.32% [at 42.5 µM] (inactive)
Oc1ccc(N=Nc2ccccc2)cc1	34.8 µM (active)	–
CCN(CC)CCCC(C)Nc1c2ccc(Cl)cc2nc2ccc(OC)cc12 (configuration not stated)	5.96 µM (active)	–
CCCCCCCCCOC(=O)c1ccc(O)cc1	–	8.95% (inactive)
C[C@@H]1C[C@H]2[C@@H]3CCC4=CC(=O)C=C[C@]4(C)[C@@]3(Cl)[C@@H](O)C[C@]2(C)[C@@]1(OC(=O)c1ccco1)C(=O)CCl	26.6 µM (active)	–
CC(C)c1ccc2c(c1)CC[C@H]1[C@](C)(CN)CCC[C@]21C	19.3 µM (active)	–
Nc1ccc(N)c2ccccc12	8.63 µM (active)	–
Cc1[nH]cnc1C[C@H]1CCc2c(C)c3ccccc3n2C1=O	59.6 µM (active)	–
N/C(=N\N=C\c1ccc(Cl)cc1)N/N=C/c1ccc(Cl)cc1	11.9 µM (active)	–
Cc1cc(=O)oc2cc(N(C)C)ccc12	48.6 µM (active)	–
C[C@H](CCC(=O)O)[C@H]1CC[C@H]2[C@@H]3CC[C@@H]4C[C@H](O)CC[C@]4(C)[C@H]3CC[C@]12C	54.5 µM (active)	–
CCc1cc(Cc2cc(CC)cc(C(C)(C)C)c2O)c(O)c(C(C)(C)C)c1	0.686 µM (active)	–

Biological target: Nuclear receptor subfamily 1 group I member 2 (Rattus norvegicus) (UniProt Q9R1A7)
Test: Rat pregnane X receptor (rPXR) activation by small molecules, qHTS assay (AID 1346983); also: nearly all actives have a fitted effect of over 20% in size
Conditions: rPXR luciferase reporter cells, One-Glo luminescence, 24 h; max activation: hits give high values
Summary of the method: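 Luminescent readout (One-Glo luciferase, 30 min room temperature) followed 24 hr compound treatment at 37 C of rPXR cells plated 2,000 per well and preincubated 5hr; qHTS format with compounds delivered in DMSO.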

Nuclear receptor subfamily 1 group I member 2 (Rattus norvegicus), sequence (Q9R1A7 whole entry, looked up): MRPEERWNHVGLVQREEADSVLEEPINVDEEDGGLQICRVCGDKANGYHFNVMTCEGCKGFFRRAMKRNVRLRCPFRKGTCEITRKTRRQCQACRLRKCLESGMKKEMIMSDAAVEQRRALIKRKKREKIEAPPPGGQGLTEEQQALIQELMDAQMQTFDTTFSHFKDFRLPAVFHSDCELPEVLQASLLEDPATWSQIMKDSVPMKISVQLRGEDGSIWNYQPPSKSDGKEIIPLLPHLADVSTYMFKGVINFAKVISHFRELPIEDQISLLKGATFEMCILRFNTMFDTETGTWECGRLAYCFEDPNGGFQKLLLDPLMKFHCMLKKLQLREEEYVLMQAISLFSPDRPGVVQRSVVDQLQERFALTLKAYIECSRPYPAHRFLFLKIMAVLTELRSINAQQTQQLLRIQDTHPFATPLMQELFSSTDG

Compound	max activation	Potency
CCOc1ccc2nc3cc(N)ccc3c(N)c2c1	1.69% (inactive)	–
CC[C@@]1(O)C(=O)OCc2c1cc1n(c2=O)Cc2cc3c(CN(C)C)c(O)ccc3nc2-1	-5.54% (inactive)	–
O=C(Nc1ccc(Oc2ccc(Cl)cc2)c(Cl)c1)c1cc(I)cc(I)c1O	-12.9% (inactive)	–
Cc1cccc(CN2CCN(C(c3ccccc3)c3ccc(Cl)cc3)CC2)c1 (configuration not stated)	-4.36% (inactive)	–
CC(=O)N1CCN(c2ccc(OC[C@H]3CO[C@](Cn4ccnc4)(c4ccc(Cl)cc4Cl)O3)cc2)CC1	-4.95% (inactive)	–
CCCC1O[C@@H]2C[C@H]3[C@@H]4CCC5=CC(=O)C=C[C@]5(C)[C@H]4[C@@H](O)C[C@]3(C)[C@]2(C(=O)CO)O1 (some centres not stated)	–	12.6 µM (active)
CSc1ccc2c(c1)C(N1CCN(C)CC1)Cc1ccccc1S2 (configuration not stated)	-6.14% (inactive)	–
C[C@@H]1C[C@H]2[C@@H]3CCC4=CC(=O)C=C[C@]4(C)[C@@]3(Cl)[C@@H](O)C[C@]2(C)[C@@]1(OC(=O)c1ccco1)C(=O)CCl	–	2 µM (active)
N/C(=N\N=C\c1ccc(Cl)cc1)N/N=C/c1ccc(Cl)cc1	-3.26% (inactive)	–
